Measured values published in PubChem BioAssay (Tox21).
Inconclusive results are not listed. A call without a number means that no potency is given here. Active and inactive are the calls of the source. The call rests on the fitted dose curve; in most records, active means well fitted activation curve with a large enough effect in the repeat runs; inconclusive means weak or mixed curves; inactive means no such curve, though single readings can be large or run the other way.

Experiment: qHTS assay to identify small molecule agonists of the estrogen related receptor (ERR) signaling pathway (AID 1224820)
Details: ERR reporter cell line, luciferase agonist mode; series mostly up to 46.1 µM
Source text: National Center for Advancing Translational Sciences [NCATS]
NIH Chemical Genomics Center [NCGC]
U.S. Environmental Protection Agency [EPA]
National Institutes of Environmental Health Sciences [NIEHS]
National Toxicology Program [NTP]
Estrogen related receptors (ERRs), the first orphan nuclear receptors discovered, play an important role in the control of cellular energy metabolism. ERRs are required for high-energy production in response to the environmental challenges. ERR-alpha was also identified as an adverse marker for breast cancer progression; ERR-alpha-positive tumors have a poor prognosis. To screen and to identify environmental compounds that perturb the ERR signaling pathways could provide valuable information for potential therapeutic or preventive measures in the treatment of metabolic disease. For identifying ERR agonists, ERR cell line (provided by NTP) has been used to screen LOPAC library.
The ERR cells were dispensed at 2,000 cells/5 ul/well in 1536-well white plates using a Multidrop dispenser. After the assay plates were incubated at a 37 C/5% CO2 incubator for 6 hours, 23 nL of compounds dissolved in DMSO, positive and negative controls or DMSO only was transferred to the assay plate by a pin tool. The plates were incubated at 37 C for 18 hours. 4 ul/well of One-Glo reagent was added into the assay plates using a Flying Reagent Dispenser. After 30 min incubation at room temperature, the luminescence intensity in the plates was measured using a ViewLux plate reader.
In the case of `NC(C(=O)O)c1cc(=O)[nH]o1` (stereo not given), the Potency is reported as “inactive”.
In the case of `CN1CCc2cccc(Cl)c2CC1`, the Potency is reported as “inactive”.
With `O=c1ccc2[nH]cc(C3=CCNCC3)c2[nH]1` the Potency was “inactive”.
For `N[C@@H](Cn1oc(=O)[nH]c1=O)C(=O)O`, the Potency was “inactive”.
For `CP(=O)(O)C1=CCNCC1`, the Potency was “inactive”.
In the case of `Oc1ccc2c3c1O[C@H]1c4oc5ccccc5c4C[C@@]4(O)C(C2)N(CC2CC2)CCC314` (stereo not given in full), the Potency is reported as “inactive”.
With `COC(=O)N1CCN(C(=O)Cc2ccc(Cl)c(Cl)c2)C(CN2CCCC2)C1` (stereo not given) the Potency was “inactive”.
With `CCN(CC)c1ncnc2c1ncn2[C@@H]1O[C@H](COP(=O)(O)OP(=O)(O)C(Br)(Br)P(=O)(O)O)[C@@H](O)[C@H]1O` the Potency was “inactive”.
For `c1ccc(C2(c3ccccc3)CC2C2=NCCN2)cc1` (stereo not given), the Potency was “inactive”.
With `C[N+]1(C)C2CCC1CC(OC(=O)c1c[nH]c3ccccc13)C2` (stereo not given) the Potency was “inactive”.
In the case of `O=[N+]([O-])c1cc(O)c(O)c([N+](=O)[O-])c1`, the Potency is reported as “inactive”.
In the case of `CNCCc1ccc(O)c(O)c1`, the Potency is reported as “inactive”.
With `CCCN(CCC)C1Cc2cc(OC)c(OC)cc2C1` the Potency was “inactive”.
With `C[C@@H]1O[C@H](C[N+](C)(C)C)C[C@H]1O` the Potency was “inactive”.
In the case of `c1ccc(CCCN2CCN(CCOC(c3ccccc3)c3ccccc3)CC2)cc1`, the Potency is reported as “inactive”.
With `Ic1ccccc1CNC1C2CCN(CC2)C1C(c1ccccc1)c1ccccc1` (stereo not given) the Potency was “inactive”.
For `NCc1cc(=O)[nH]o1`, the Potency was “inactive”.
In the case of `CC(N)Cc1c[nH]c2ccc(OCc3cccs3)cc12` (stereo not given), the Potency is reported as “inactive”.
With `O=[N+]([O-])c1ccc2nc(N3CCNCC3)ccc2c1` the Potency was “inactive”.
With `CCCN(CCC)C1CCc2cccc(O)c2C1` (stereo not given) the Potency was “inactive”.
For `COC[C@H]1OC(=O)c2coc3c2[C@@]1(C)C1=C(C3=O)C2CCC(=O)[C@@]2(C)C[C@H]1OC(C)=O` (stereo not given in full), the Potency was “inactive”.
For `CN[C@@H]1C[C@@H](c2ccc(Cl)c(Cl)c2)c2ccccc21`, the Potency was “inactive”.
For `NC(=O)c1ccc(OCC(O)CN2CC=C(c3ccc(F)cc3)CC2)cc1` (stereo not given), the Potency was “inactive”.
With `CC(=O)[C@H]1CCC2C3CC[C@H]4C[C@H](O)CC[C@]4(C)C3CC[C@@]21C` (stereo not given in full) the Potency was “inactive”.
For `O=C(Cc1ccc(Cl)c(Cl)c1)N1CCCCC1CN1CCCC1` (stereo not given), the Potency was “inactive”.
In the case of `CC(=O)NCCc1c[nH]c2ccccc12`, the Potency is reported as “inactive”.
For `CCCN(CCC)C1CCc2ccc(O)cc2C1` (stereo not given), the Potency was “inactive”.
For `NCCCP(=O)(O)O`, the Potency was “inactive”.
For `Cc1[nH]c2ccc(O)cc2c1CCN`, the Potency was “inactive”.
In the case of `Nc1cc2c(ncn2CCOCP(=O)(O)O)c(=O)[nH]1`, the Potency is reported as “inactive”.
In the case of `O=C(O)Cc1cnc[nH]1`, the Potency is reported as “inactive”.
In the case of `C#CCN[C@H](C)Cc1ccccc1`, the Potency is reported as “inactive”.
For `CCCN1CCc2cccc3c2[C@H]1Cc1ccc(O)c(O)c1-3`, the Potency was “inactive”.
In the case of `CC(C)[C@H]1CN[C@H](C(=O)O)[C@H]1CC(=O)O`, the Potency is reported as “inactive”.
In the case of `C/C=C(/C)C(=O)O[C@H]1C(C)=C2[C@H]([C@@H]1OC(=O)CCCCCCC)[C@@](C)(OC(C)=O)C[C@H](OC(=O)CCC)[C@@]1(O)[C@H]2OC(=O)[C@@]1(C)O`, the Potency is reported as “inactive”.
With `Nc1ccc(CCN2CCN(c3cccc(C(F)(F)F)c3)CC2)cc1` the Potency was “inactive”.
In the case of `CC(Cc1ccc(OCC(=O)O)cc1)NCC(O)c1cccc(Cl)c1` (stereo not given), the Potency is reported as “inactive”.
For `O=C(Nc1ccccc1-c1ccc(Cl)cc1)c1cccnc1Cl`, the Potency was “inactive”.
In the case of `Cn1cnc(CCN)c1`, the Potency is reported as “inactive”.
In the case of `CC(N)Cc1c[nH]c2ccc(O)cc12` (stereo not given), the Potency is reported as “inactive”.
